The source of these data is PubChem BioAssay (EPA / NIEHS).

Read-out in one assay: CD69, CD69 (gene 969)
In words: BSK_SAg_CD69: BioMAP Diversity Plus: SAg Assay for CD69 Biomarker Activity (AID 2283089).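 As to AC50: cell surface CD69 protein quantified by ELISA with fluorescence detection.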 As to conditions: primary human HUVEC with PBMC; actives raise or lower the signal. The gist of the method: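 HUVEC co-cultured with PBMC were dosed with chemical, and CD69 was measured by ELISA with fluorescence read-out 24 h later. Bidirectional curve fitting used DMSO as negative control and activity baseline.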

Read-out in assay [1]: Monocyte Chemoattractant Protein-1 (MCP1), CCL2 (gene 6347)
The assay is described as follows: BSK_SAg_MCP1: BioMAP Diversity Plus: SAg Assay for Monocyte Chemoattractant Protein-1 (MCP1) Biomarker Activity (AID 2283090). Conditions: primary human HUVEC with PBMC; actives raise or lower the signal. The procedure, abridged: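 Values derive from bidirectional fitting of ELISA-measured MCP1 against DMSO controls. Readings were taken 24 h after dosing human vascular endothelial cells co-cultured with peripheral blood mononuclear cells under superantigen stimulation.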

Read-out in assay [2]: E-selectin (Homo sapiens) (UniProt P16581)
The assay is described as follows: BSK_SAg_Eselectin: BioMAP Diversity Plus: SAg Assay for Eselectin Biomarker Activity (AID 2283091). As to conditions: primary human HUVEC with PBMC; actives raise or lower the signal. The gist of the method:
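Cell-surface E-selectin is read by ELISA at 24 h in the SAg co-culture of HUVEC and PBMC. Curves are fitted in both directions relative to DMSO. Parallel SRB total-protein staining tracks overt toxicity.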

Read-out in assay [3]: Monokine induced gamma interferon (MIG), CXCL9 (gene 4283)
The assay is described as follows: BSK_SAg_MIG: BioMAP Diversity Plus: SAg Assay for Monokine induced gamma interferon (MIG) Biomarker Activity (AID 2283092). As to conditions: primary human HUVEC with PBMC; actives raise or lower the signal. The gist of the method: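 HUVEC plus human PBMC co-culture, chemicals dosed and MIG (CXCL9) quantified by ELISA at 24 h. Bidirectional curve fitting against DMSO as negative control and baseline, so both gain and loss of signal count as activity.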

Assay [4] can be described thus: BSK_SAg_PBMCCytotoxicity: PBMC Cytotoxicity Assessment in the BioMAP Diversity Plus: SAg Assay (AID 2283093).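 Also: PBMC viability measured as Alamar Blue reduction fluorescence at 546/580 nm; fitted both ways against DMSO so a hit may be loss or gain of signal.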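 As to AC50: PBMC superantigen activated with SEB plus TSST-1 one hour after compound addition.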 Conditions: primary human HUVEC with PBMC. The procedure, abridged: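 Alamar Blue reduction (6 h, ex/em 546/580 nm) read after 90 h culture of PBMC pre-dosed 1 h then stimulated with SEB plus TSST-1, 20 ng/mL each. Gain or loss of signal fitted relative to DMSO.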

Read-out in assay [5]: Interleukin-8 (IL8), CXCL8 (gene 3576)
The assay is described as follows: BSK_SAg_IL8: BioMAP Diversity Plus: SAg Assay for Interleukin-8 (IL8) Biomarker Activity (AID 2283094). As to conditions: primary human HUVEC with PBMC; actives raise or lower the signal. The gist of the method: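 Primary human endothelial cells with PBMC, exposed 24 h; IL-8 determined by ELISA, analysed bidirectionally relative to DMSO.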

Assay [6] is described as follows: BSK_SAg_Proliferation: Cell Proliferation Assessment in the BioMAP Diversity Plus: SAg Assay (AID 2283095).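 Also: relative cell number as total protein by SRB absorbance in sub-confluent culture.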 Conditions: primary human HUVEC with PBMC. The gist of the method: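 A human primary co-culture of umbilical vein endothelium and blood mononuclear cells receives compound; relative cell number is quantified at 96 h by SRB staining and 560 nm absorbance, with DMSO-referenced bidirectional curve fitting.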

The nature of assay [7]: BSK_SAg_SRB: Viability Assessment in the BioMAP Diversity Plus: SAg Assay (AID 2283096).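 Also: cells read one day after compound addition; hits may be either gain or loss of signal compared with DMSO.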 As to conditions: primary human HUVEC with PBMC. The gist of the method: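 SRB absorbance at 560 nm served as the viability read-out. Cells (HUVEC plus peripheral blood mononuclear cells) were TCA-fixed and stained 24 h post-dosing; activity fitted in both directions against DMSO controls.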

Assay [8] addresses human CYP1A2, CYP1A2 (gene 1544) (UniProt P05177). In words: NVS_ADME_hCYP1A2: NovaScreen (NVS) CYP450-related Enzyme Activity (ADME) Assay for human CYP1A2 (AID 2283102; active = hit-call score of the fitted dose curve at least 0.9, where 1 is the maximum;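 as to AC50: fluorescence from turnover of a fluorogenic substrate by recombinant insect-cell CYP1A2; potency for inhibition since loss of fluorescence marks reduced CYP1A2 activity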). The gist of the method:
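Enzyme activity of insect-cell-expressed human CYP1A2 measured by fluorescence 0.5 h after compound addition, relative to acetonitrile. Compounds first tested in duplicate at 10 uM, actives followed up in concentration series.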

Assay [9] deals with rat CYP2A1, Cyp2a1 (gene 24894) (UniProt P11711). In words: NVS_ADME_rCYP2A1: NovaScreen (NVS) CYP450-related Enzyme Activity (ADME) Assay for rat CYP2A1 (AID 2283114). The gist of the method:
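Cell-free fluorescence enzyme-activity read on recombinant rat CYP2A1, taken 0.75 h post-dosing. Compounds were screened in duplicate at 10 uM, then hits tested in concentration series (max 20 uM); inhibition scored relative to acetonitrile baseline.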

The target of assay [10] is human CYP1A1, CYP1A1 (gene 1543) (UniProt P04798). The assay is described as follows: NVS_ADME_hCYP1A1: NovaScreen (NVS) CYP450-related Enzyme Activity (ADME) Assay for human CYP1A1 (AID 2283100; active = hit-call score of the fitted dose curve at least 0.9, where 1 is the maximum). The procedure, abridged: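 Chemicals were first tested in duplicate at 10 uM, and those passing a 30% inhibition threshold were rerun as concentration series topping at 20 uM. Fluorescence read-out of recombinant enzyme turnover after 1 h, relative to acetonitrile.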
human CYP1A1, CYP1A1 (gene 1543), sequence (P04798 whole entry, looked up): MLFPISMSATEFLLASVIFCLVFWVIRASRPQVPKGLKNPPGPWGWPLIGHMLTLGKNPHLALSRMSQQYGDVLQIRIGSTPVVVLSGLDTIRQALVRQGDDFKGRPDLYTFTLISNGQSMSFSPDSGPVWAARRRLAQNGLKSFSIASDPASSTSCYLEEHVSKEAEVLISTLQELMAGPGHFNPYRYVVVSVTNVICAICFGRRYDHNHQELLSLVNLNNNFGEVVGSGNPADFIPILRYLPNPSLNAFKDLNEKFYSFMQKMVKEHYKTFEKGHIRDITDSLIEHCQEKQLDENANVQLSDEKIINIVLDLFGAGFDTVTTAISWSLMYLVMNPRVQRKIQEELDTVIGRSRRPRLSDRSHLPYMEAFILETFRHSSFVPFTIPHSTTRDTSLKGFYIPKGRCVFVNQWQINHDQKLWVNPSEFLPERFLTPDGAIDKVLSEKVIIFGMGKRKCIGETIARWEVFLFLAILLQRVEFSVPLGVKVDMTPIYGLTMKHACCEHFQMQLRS

Assay [11] concerns the target human CYP2C9, CYP2C9 (gene 1559) (UniProt P11712). In words: NVS_ADME_hCYP2C9: NovaScreen (NVS) CYP450-related Enzyme Activity (ADME) Assay for human CYP2C9 (AID 2283108; active = hit-call score of the fitted dose curve at least 0.9, where 1 is the maximum). The gist of the method:
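Fluorescence readout of CYP2C9 activity (SF9-expressed human enzyme) at 0.75 h. The primary screen used 10 uM in duplicate, with concentration-response follow-up for actives; acetonitrile was the negative control.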

In assay [12] the target is Cytochrome P450 3A4 (Homo sapiens) (UniProt P08684). In words: NVS_ADME_hCYP3A4: NovaScreen (NVS) CYP450-related Enzyme Activity (ADME) Assay for human CYP3A4 (AID 2283110; active = hit-call score of the fitted dose curve at least 0.9, where 1 is the maximum). The gist of the method: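 Compounds screened in duplicate at 10 uM, with follow-up concentration-response for actives, against insect-cell-expressed recombinant enzyme. Activity read by fluorescence 0.33 h after dosing; loss of signal versus acetonitrile control indicates inhibition.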
Cytochrome P450 3A4 (Homo sapiens), sequence (P08684 whole entry, looked up): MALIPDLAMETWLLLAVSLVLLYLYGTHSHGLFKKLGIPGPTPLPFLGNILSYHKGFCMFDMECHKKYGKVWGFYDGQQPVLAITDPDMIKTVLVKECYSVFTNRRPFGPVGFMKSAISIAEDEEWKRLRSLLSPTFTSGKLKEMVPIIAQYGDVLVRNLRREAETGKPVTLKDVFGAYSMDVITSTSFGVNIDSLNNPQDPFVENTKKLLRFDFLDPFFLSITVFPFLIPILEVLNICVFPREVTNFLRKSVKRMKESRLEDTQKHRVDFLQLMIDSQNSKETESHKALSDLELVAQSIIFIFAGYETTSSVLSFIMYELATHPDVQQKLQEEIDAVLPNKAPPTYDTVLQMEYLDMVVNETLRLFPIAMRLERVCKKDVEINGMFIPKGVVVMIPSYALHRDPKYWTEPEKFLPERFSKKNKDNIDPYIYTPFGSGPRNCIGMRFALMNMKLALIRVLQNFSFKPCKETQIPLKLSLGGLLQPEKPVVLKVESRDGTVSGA

For assay [13], the target named is human CYP2B6, CYP2B6 (gene 1555) (UniProt P20813). In words: NVS_ADME_hCYP2B6: NovaScreen (NVS) CYP450-related Enzyme Activity (ADME) Assay for human CYP2B6 (AID 2283101; active = hit-call score of the fitted dose curve at least 0.9, where 1 is the maximum). The gist of the method:
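Recombinant human CYP2B6 with fluorogenic substrate, read by fluorescence intensity 1 h after dosing. Primary screen in duplicate at 10 uM, actives followed in concentration series; signal loss relative to acetonitrile control.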

Assay [14] has as its target human CYP2D6, CYP2D6 (gene 1565) (UniProt P10635). The assay is described as follows: NVS_ADME_hCYP2D6: NovaScreen (NVS) CYP450-related Enzyme Activity (ADME) Assay for human CYP2D6 (AID 2283107; active = hit-call score of the fitted dose curve at least 0.9, where 1 is the maximum). The procedure, abridged:
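Fluorescence readout of recombinant CYP2D6 (insect-cell derived) activity after 1 h incubation with test chemical. Acetonitrile served as baseline, loss-of-signal direction. Single-concentration duplicate screening at 10 uM preceded concentration-response retesting.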

Assay [15] addresses human CYP4F12, CYP4F12 (gene 66002) (UniProt Q9HCS2). The assay is described as follows: NVS_ADME_hCYP4F12: NovaScreen (NVS) CYP450-related Enzyme Activity (ADME) Assay for human CYP4F12 (AID 2283111; active = hit-call score of the fitted dose curve at least 0.9, where 1 is the maximum). The procedure, abridged:
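Recombinant enzyme with a fluorescent substrate, signal read at 0.5 h post-dose; activity loss analysed relative to acetonitrile. Compounds first run in duplicate at 10 uM, with follow-up concentration-response testing of actives.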

Assay [16] has as its target human CYP19A1, CYP19A1 (gene 1588) (UniProt P11511). In words: NVS_ADME_hCYP19A1: NovaScreen (NVS) CYP450-related Enzyme Activity (ADME) Assay for human CYP19A1 (AID 2283098; active = hit-call score of the fitted dose curve at least 0.9, where 1 is the maximum). The gist of the method: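 Primary testing was in duplicate at a single 10 uM concentration, with actives followed up in concentration-response series. Fluorescence read-out of recombinant enzyme activity at 0.5 h, cell-free. Acetonitrile was the negative-control baseline.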

Each structure is given as a SMILES string. Records with an inconclusive call do not appear. Activity calls are given as the source filed them. The calls were made as follows, unless noted: active = hit-call score of the fitted dose curve at least 0.9, where 1 is the maximum; inactive = score below 0.9.

human CYP2C9, CYP2C9 (gene 1559), sequence (P11712 whole entry, looked up): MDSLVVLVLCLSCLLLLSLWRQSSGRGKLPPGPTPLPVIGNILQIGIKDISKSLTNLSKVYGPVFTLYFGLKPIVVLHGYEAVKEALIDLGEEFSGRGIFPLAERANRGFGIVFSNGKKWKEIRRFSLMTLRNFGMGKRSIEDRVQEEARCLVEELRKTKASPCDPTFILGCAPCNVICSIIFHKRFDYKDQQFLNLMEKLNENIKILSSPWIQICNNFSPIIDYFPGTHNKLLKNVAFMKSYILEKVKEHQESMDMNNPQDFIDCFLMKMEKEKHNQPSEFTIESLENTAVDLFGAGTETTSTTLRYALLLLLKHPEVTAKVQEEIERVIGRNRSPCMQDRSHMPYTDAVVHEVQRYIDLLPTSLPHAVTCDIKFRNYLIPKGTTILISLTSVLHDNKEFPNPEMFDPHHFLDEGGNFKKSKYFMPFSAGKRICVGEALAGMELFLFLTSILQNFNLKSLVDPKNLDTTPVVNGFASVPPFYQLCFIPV
human CYP1A2, CYP1A2 (gene 1544), sequence (P05177 whole entry, looked up): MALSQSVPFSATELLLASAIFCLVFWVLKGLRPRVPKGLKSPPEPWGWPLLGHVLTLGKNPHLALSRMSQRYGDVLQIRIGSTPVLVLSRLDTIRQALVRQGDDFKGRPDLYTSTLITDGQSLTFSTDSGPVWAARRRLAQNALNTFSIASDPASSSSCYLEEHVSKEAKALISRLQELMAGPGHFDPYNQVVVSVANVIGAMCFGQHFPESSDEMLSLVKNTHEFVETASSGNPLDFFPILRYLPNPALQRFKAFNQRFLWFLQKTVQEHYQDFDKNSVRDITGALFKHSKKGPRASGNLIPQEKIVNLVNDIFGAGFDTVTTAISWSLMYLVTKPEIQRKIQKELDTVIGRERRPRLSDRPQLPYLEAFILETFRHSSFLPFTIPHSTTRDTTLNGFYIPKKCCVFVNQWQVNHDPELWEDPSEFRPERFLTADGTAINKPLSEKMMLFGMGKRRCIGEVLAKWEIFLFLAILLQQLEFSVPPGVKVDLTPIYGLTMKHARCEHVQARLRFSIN
E-selectin (Homo sapiens), sequence (P16581 whole entry, looked up): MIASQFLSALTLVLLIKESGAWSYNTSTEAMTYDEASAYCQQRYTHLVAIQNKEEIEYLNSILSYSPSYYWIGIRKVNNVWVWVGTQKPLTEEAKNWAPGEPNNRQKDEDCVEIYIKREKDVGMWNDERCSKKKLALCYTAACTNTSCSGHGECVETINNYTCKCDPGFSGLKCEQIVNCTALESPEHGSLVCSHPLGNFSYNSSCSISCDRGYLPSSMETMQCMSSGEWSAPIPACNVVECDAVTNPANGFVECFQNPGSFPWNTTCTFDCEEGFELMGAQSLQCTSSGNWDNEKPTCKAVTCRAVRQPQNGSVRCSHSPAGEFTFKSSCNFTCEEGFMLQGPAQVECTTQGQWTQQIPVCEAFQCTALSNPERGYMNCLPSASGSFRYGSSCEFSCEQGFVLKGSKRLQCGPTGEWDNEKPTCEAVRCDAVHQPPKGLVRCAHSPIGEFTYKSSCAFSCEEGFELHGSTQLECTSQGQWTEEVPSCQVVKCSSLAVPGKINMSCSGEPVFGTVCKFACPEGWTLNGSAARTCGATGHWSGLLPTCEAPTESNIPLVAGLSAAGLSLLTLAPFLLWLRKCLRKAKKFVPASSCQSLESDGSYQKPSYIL
human CYP2B6, CYP2B6 (gene 1555), sequence (P20813 whole entry, looked up): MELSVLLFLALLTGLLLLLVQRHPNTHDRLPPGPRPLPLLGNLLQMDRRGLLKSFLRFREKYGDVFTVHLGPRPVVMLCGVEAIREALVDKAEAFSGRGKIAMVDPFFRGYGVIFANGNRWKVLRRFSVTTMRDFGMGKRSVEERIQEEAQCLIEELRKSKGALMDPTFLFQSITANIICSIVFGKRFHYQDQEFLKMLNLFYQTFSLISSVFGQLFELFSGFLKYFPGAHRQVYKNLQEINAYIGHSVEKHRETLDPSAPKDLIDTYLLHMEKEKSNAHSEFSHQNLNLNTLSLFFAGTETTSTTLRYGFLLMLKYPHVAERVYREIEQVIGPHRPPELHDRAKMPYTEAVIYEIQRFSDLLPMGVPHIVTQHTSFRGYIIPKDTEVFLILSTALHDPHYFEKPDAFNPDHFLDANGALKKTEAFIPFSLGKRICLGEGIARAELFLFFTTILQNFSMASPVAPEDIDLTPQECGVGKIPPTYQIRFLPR
rat CYP2A1, Cyp2a1 (gene 24894), sequence (P11711 whole entry, looked up): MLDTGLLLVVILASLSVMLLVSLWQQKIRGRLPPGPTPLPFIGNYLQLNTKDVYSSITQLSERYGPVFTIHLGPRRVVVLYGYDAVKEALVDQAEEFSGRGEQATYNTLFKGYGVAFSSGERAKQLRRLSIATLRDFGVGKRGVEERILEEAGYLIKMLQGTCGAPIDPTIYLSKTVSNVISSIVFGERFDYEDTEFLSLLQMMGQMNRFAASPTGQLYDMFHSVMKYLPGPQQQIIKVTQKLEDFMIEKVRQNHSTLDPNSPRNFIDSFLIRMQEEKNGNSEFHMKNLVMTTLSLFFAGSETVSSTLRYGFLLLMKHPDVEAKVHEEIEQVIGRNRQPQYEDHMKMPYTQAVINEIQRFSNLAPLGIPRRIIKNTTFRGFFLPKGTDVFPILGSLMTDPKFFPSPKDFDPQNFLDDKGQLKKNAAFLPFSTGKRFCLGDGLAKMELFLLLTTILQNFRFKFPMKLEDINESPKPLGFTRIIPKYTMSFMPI
human CYP2D6, CYP2D6 (gene 1565), sequence (P10635 whole entry, looked up): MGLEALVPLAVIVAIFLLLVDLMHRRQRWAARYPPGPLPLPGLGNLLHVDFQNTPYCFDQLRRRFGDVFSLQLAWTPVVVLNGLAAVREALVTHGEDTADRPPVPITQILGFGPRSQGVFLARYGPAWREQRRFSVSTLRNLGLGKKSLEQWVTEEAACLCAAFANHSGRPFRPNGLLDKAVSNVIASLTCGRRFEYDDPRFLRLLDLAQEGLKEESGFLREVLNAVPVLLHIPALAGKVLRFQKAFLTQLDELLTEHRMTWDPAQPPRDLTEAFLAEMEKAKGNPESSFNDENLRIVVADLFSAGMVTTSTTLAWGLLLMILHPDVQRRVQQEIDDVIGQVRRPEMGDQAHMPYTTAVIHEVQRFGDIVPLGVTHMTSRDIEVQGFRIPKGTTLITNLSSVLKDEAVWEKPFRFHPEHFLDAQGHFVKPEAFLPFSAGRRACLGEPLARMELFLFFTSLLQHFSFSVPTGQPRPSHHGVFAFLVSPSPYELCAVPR
human CYP4F12, CYP4F12 (gene 66002), sequence (Q9HCS2 whole entry, looked up): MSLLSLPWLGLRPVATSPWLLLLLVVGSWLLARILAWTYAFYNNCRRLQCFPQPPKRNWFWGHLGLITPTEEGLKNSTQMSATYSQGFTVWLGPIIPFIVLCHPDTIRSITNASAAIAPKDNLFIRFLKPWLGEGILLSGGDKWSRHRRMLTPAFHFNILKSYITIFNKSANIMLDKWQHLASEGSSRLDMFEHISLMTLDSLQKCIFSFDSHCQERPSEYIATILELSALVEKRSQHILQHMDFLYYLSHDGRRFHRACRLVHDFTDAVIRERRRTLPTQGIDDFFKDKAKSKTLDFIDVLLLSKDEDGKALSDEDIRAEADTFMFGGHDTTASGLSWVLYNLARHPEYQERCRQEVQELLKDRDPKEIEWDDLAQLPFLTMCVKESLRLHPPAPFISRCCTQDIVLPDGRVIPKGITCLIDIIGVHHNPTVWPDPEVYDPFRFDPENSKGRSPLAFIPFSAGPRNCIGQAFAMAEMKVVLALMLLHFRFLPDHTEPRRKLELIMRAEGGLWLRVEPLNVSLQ

In the case of `NC(=O)O`, the outcome with CD69, CD69 (gene 969) is “inactive”; in [1], “inactive”; in [2], “inactive”; in assay [3] it was “inactive”; in [4], “inactive”; in assay [5], “inactive”. Further, the outcome in assay [6] and in assay [7] was inactive.

By AC50 is commonly meant the midpoint of the concentration-response curve, whichever way the signal moves. For `CCOC(=O)Nc1cccc(OC(=O)Nc2ccccc2)c1`, the AC50 in assay [8] is 11.4 µM (active); in [9], 6.84 µM (active).

Consider `CC1(C)CCC(Cc2ccc(Cl)cc2)C1(O)Cn1cncn1` (stereo not given), for which, in assay [10], the outcome was inactive. For the same compound, the figures for the AC50 in assay [11], in assay [12] and in [9] were 0.419 µM (active), 2.75 µM (active) and 2.5 µM (active), respectively.

Regarding `CC(=O)[O][Hg][c]1ccccc1`, the AC50 with CD69, CD69 (gene 969) is 1.39 µM (active); in [1] it was 1.04 µM (active); in [2], 1.58 µM (active); in assay [3] it was 1.78 µM (active); in assay [4], 0.318 µM (active); in assay [5] it was 11.9 µM (active). Moreover, the AC50 was 0.259 µM (active) in assay [6]; 1.63 µM (active) in [7]; 16 µM (active) in assay [10]; 6.73 µM (active) in assay [13]; 3.31 µM (active) in [8]; 4.16 µM (active) in [14]. In addition, the half-maximal activity concentration (AC50) in assay [11] was 9.85 µM (active); in assay [12] it was 1.28 µM (active); in assay [15] it was 1.9 µM (active).

For the compound `CCOP(=S)(OCC)SCSP(=S)(OCC)OCC`, the outcome was “inactive” with CD69, CD69 (gene 969); “inactive” in assay [1]; “inactive” in [3]; “inactive” in [4]; “inactive” in assay [5]; “inactive” in assay [7]. The compound was called inactive in assay [13] and in assay [8]. The AC50 in assay [2] is 15.2 µM (active); in assay [6] it was 20 µM (active).

As for `Cn1sc(Cl)cc1=O`, the AC50 in the assay with CD69, CD69 (gene 969) is 26.4 µM (active); in assay [1], 30.7 µM (active); in assay [2] it was 20 µM (active); in assay [4] it was 16.9 µM (active); in [5], 20 µM (active); in assay [6] it was 6.46 µM (active). The AC50 in [12] was 2.77 µM (active). In addition, the result in assay [3], in assay [7] and in assay [8] was inactive.

Take `Oc1cccc2cccnc12`: the outcome is “inactive” with CD69, CD69 (gene 969); “inactive” in assay [1]; “inactive” in assay [3]; “inactive” in assay [5]; “inactive” in [7]; “inactive” in assay [16]. Besides, the AC50 in assay [2] is 2.77 µM (active); in assay [4], 3.57 µM (active); in [6], 4.71 µM (active).

Consider `ClC1=C(Cl)[C@]2(Cl)[C@H]3[C@H]([C@H]4C=C[C@H]3C4)[C@@]1(Cl)C2(Cl)Cl`, for which the outcome in assay [1], in assay [2], in assay [3] and in assay [5] was inactive. The AC50 in [4] was 20 µM (active); in assay [6] it was 20 µM (active); in assay [7], 5.42 µM (active).

Take `CCCCCCCCC(=O)NCc1ccc(O)c(OC)c1`: the outcome with CD69, CD69 (gene 969) was “inactive”; in [1], “inactive”; in assay [2], “inactive”; in [3] it was “inactive”; in assay [4] it was “inactive”; in [5] it was “inactive”. Also, the result in assay [6] and in assay [7] was inactive. The values for the AC50 in assay [14] and in assay [11] were 3.45 µM (active) and 3.95 µM (active), respectively.
